Results from PubChem BioAssay AID493243 (Broad Institute, 2011).
Active and inactive are the calls of the source. No rule for the calls is given here.

Assay: compounds quenching green fluorescent protein signal – biochemical, plate reader, dry powder, artefact control, dose response (AID 493243)
Settings: GFP fluorescence counter-screen

Question: With `CCn1nc(/C=C/c2ccccc2)nc2c(=O)n(C)c(=O)nc1-2` as the molecule, how does the AC50 read?
Answer: The AC50 was 221 nM (active).
